Rows were chosen to be rich in hits. Some 1.8% of all compounds tested hit in one or more screens of this group.
EWS-Fli block: blocks EWS/Fli oncoprotein-driven transcription. A673 NR0B1-luciferase reporter, viability-normalised. inhibition, % at 12.6 µM. hit rate 0.67% among 350,000. AID 651661;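 active means mean inhibition of at least 50% after viability correction, with every replicate also passing that limit; inconclusive means mean reaches 50% but only one of two replicates passes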;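 further: firefly luciferase signal divided by Alamar Blue viability fluorescence both relative to DMSO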
PAX8 reporter: PAX8 transcriptional activity inhibition. inhibition, % at 12.6 µM. hit rate 1.2% among 360,000. AID 652154. RMG-I TPO-luciferase reporter, SteadyGlo, 24 h;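 active means mean replicate inhibition at least 60% with every replicate also reaching 60%; inconclusive means only one of the two criteria is met; inactive means mean below 60% and not all replicates reaching 60%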;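 further: luciferase light reporting Pax8 driven TPO promoter activity; plate controls were median of neutral control wells for no effect and mitoxantrone controls for full effect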
LGR2 inh: blocks bursicon-induced cAMP signaling via Drosophila LGR2; hit rate 0.35% among 380,000; HEK293 LGR2, CRE-luciferase, bursicon-stimulated, 4 h; inhibition, % at 9.99 µM;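 active means drop in luminescence signal, shown as inhibition above about 50% in the replicate tests, limit read from the data, passing the limit was not always enough; inconclusive means probably only some replicates passing the limit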;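 further: agonist challenge used bursicon conditioned medium at about half maximal strength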
F508del corr: CFTR F508del correction in bronchial cells | CFBE cells, YFP halide quenching; stimulated with forskolin plus potentiator P3; % fluorescence drop versus neutral controls | activity (quench increase), % at 7.58 µM | hit rate 0.36% among 350,000 | AID 720511;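 active means mean added fluorescence quench of at least 8% versus neutral control, with both replicates also reaching 8%; inconclusive means only one of the mean or replicate conditions met; inactive means mean below 8% and not both replicates reaching 8%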;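 further: cells transiently co-express mutant CFTR-F508del with the halide-sensitive YFP; corrector assay measuring rescue of mutant channel to the surface after 24 h compound exposure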
* marks the source's active call; other numbers are inactive results; ? = inconclusive; nt = not tested or not shown; ! = not confirmed by another sample.

SMILES	EWS-Fli block	PAX8 reporter	LGR2 inh	F508del corr
O=C(Nc1ccc([N+](=O)[O-])cc1)C(=O)Nc1cccc(C(=O)O)c1	91*	101*	98*	4
O=C(CSC1=NCCN1)NC(c1ccccc1)c1ccccc1	9	31	25	7
COCOc1ccc(C=O)cc1OCOC	-5	nt	nt	3
COc1cc(Cn2c3ccc(NC(=O)NCc4ccc(F)cc4)cc3c(=O)n2C)ccc1F	51*	36	0	-2
COc1cc(C(=O)OCCc2cc3ccccc3c(=O)o2)cc(OC)c1OC	0	8	6	11*
CCCCCCN(C(=O)CCCN1C(=O)NC(c2ccc(-c3ccccc3)cc2)C(C(=O)OCc2ccccc2)=C1C)C(C)C(=O)NCCCC (configuration not stated)	-1	99*	-9	-2
CN1c2ccc(-c3ccc(F)cc3)cc2[C@H]2[C@H](CCN2S(=O)(=O)c2cccc(F)c2)[C@H]1CO	?	4	1	16*
CC(C)C#Cc1cnc2c(c1)C(=O)N([C@@H](C)CO)C[C@@H](C)[C@@H](CN(C)S(=O)(=O)c1cn(C)cn1)O2	-3	nt	-4	1
C=CCNC(=O)[C@H]1[C@@H]2C(=O)O[C@@H](c3ccccc3)[C@@H](c3ccccc3)N2[C@@H](c2ccccc2OCCO)[C@]12C(=O)N(C(=O)OCCOC)c1ccc(C#CC3(O)CCCCCC3)cc12	12	53	nt	2
O=C1C=C(NCc2ccccc2)c2ccccc2C1=O	44	77*	96*	-1
O=C(NNC(=O)c1ccccc1Cl)c1ccc2c(c1)OCCO2	-80	-164	-31	-2
Cc1nc2c(-c3ccc(Cl)cc3)c(C)[nH]n2c(=O)c1Cc1ccccc1	14	62*	16	-3
COc1cc(C#Cc2c(-c3cncn3C)n(C)c3ccc(-c4cc(OC)c(OC)c(OC)c4)cc23)cc(OC)c1	23	73*	nt	3
Cc1cc(Cn2nc(-c3ccccc3)cc2C(=O)NCC2CC2)on1	11	-4	19	-4
N#CC(C#N)=C1C=C2C=C(N3CCCCCC3)CCC2CC1 (configuration not stated)	18	18	11	67*
N#Cc1ccc(-c2ccc3c(c2)[C@H]2[C@H](CCN2C(=O)C2CCCC2)[C@H](CO)N3)cc1	-8	nt	nt	0
O=C(OCc1ccccc1)c1ccc(NCc2cc(O)ccc2O)cc1	62*	59	54*	-1
Nc1ccc2ccccc2c1[N+](=O)[O-]	-3	1	-15	-1
CC[n+]1c(C=C2C=C(C)OC(C)=C2)sc2ccccc21	?	85*	21	1
Cc1cc(C(=O)CN2C(=O)C(=O)N(Cc3ccccc3)C2=O)c(C)n1Cc1ccccc1	-5	-8	3	9.4*
C[C@H](CO)N1C[C@H](C)[C@H](CN(C)C(=O)Nc2cc(F)ccc2F)Oc2cc(/C=C/c3ccccc3)ccc2S1(=O)=O	19	65*	5	3
Cc1nn(C)c(C)c1/C=N/O	nt	nt	1	nt
O=c1oc2ccccc2cc1-c1cn2ccccc2n1	85*	71*	71*	0
CCN1[C@@H]2c3ccc(-c4ccccc4F)c(=O)n3C[C@H]1[C@H](CO)[C@H]2C(=O)NCc1ccc(F)cc1	0	5	-10	nt
CCOC(=O)c1sc(NC(=O)c2cncc(Br)c2)nc1C	-53	nt	-26	1
SMILES	EWS-Fli block	PAX8 reporter	LGR2 inh	F508del corr
COc1ccc(CN(C)C[C@@H]2Oc3c(NC(=O)C4CCCCC4)cccc3C(=O)N([C@H](C)CO)C[C@H]2C)cc1	-3	64*	-9	-3
Cc1ccc(N2CC(C(=O)OCc3nc(N)nc(Nc4ccccc4C)n3)CC2=O)cc1 (configuration not stated)	-2	18	-8	0
O=C(Nc1ccccc1F)N1CCCCN2[C@@H](CO)[C@@H](c3ccc(/C=C/c4ccccc4)cc3)[C@@H]2C1	26	76*	4	-2
CCOC(=O)/C=C(\C)Sc1cc(=O)oc2ccccc12	nt	64*	nt	nt
Cc1cccc2c(N=NC(=O)c3ccc(NS(=O)(=O)c4cccs4)cc3)c(O)[nH]c12	-12	-23	-32	1
C=CC(C)(C)c1[nH]cnc1/C=C1\NC(=O)C(C(C)C)NC1=O (configuration not stated)	19	nt	nt	8.5*
CCNC(=O)[C@H]1[C@H](CO)[C@H]2Cn3c(ccc(-c4cncnc4)c3=O)[C@@H]1N2C(=O)Nc1ccccc1	6	nt	-7	0
COc1ccc(/C=C2/SC(=S)N(CCCC(=O)Nc3ccc(O)cc3)C2=O)cc1OC	17	nt	11	1
Cc1cccc(Nc2nc(NCc3ccco3)c3ccccc3n2)c1	9	nt	nt	0
N#Cc1cccc(-c2ccc3c(c2)[C@H]2[C@H](CCN2C(=O)C2CCCCC2)[C@H](CO)N3)c1	12	66*	12	3
Nc1nc(NCc2ccccc2)nc(NCc2ccccc2)c1[N+](=O)[O-]	nt	2	3	nt
Cc1onc(-c2ccccc2)c1C(=O)N/N=C/c1c[nH]c2ccccc12	13	-2	-12	1
C[C@H](CO)N1C[C@H](C)[C@@H](CN(C)Cc2ccc(-c3ccccc3)cc2)Oc2ccc(NS(=O)(=O)c3ccccc3)cc2CC1=O	18	80*	10	-1
C[C@@H]1CCCCO[C@@H](CN(C)Cc2ccc(Cl)c(Cl)c2)[C@H](C)CN([C@@H](C)CO)C(=O)c2cc(NC(=O)NC3CCCCC3)ccc2O1	4	68*	9	1
Cc1ccc(S(=O)(=O)N(C)C[C@H]2Oc3ccc(NS(=O)(=O)c4ccc(F)cc4)cc3CC(=O)N([C@H](C)CO)C[C@H]2C)cc1	-16	104*	5	-1
COc1ccc([Si](C)(C)[C@@H]2[C@@H](CC(=O)N3Cc4ccccc4C[C@H]3CO)O[C@]3(C(=O)N(C)c4c(Br)cc(C)cc43)[C@H]2C)cc1	-1	81*	nt	0
O=C1C(Cl)=C(NCc2cccnc2)C(=O)c2ccccc21	58*	-15	5	-6
O=C1C(=C(I)I)c2ccccc2-c2ccccc21	58*	128*	103*	-4
Cc1c(/C(O)=C2/C(=O)C(=O)N(CCN3CCOCC3)C2c2ccccn2)cnn1-c1ccccc1 (configuration not stated)	13	18	80*	0
C[C@@H]1CCCCO[C@@H](CN(C)Cc2ccc(Cl)c(Cl)c2)[C@@H](C)CN([C@@H](C)CO)C(=O)c2cc(NC(=O)Nc3ccccc3)ccc2O1	6	81*	14	-2
CCS(=O)(=O)Nc1ccc2c(c1)C(=O)N(C)C[C@@H](OC)[C@H](C)CN(CC1CCCC1)[C@H](C)CO2	14	-6	7	0
C[C@@H]1CN([C@H](C)CO)C(=O)c2cc(NC(=O)NC3CCCCC3)ccc2O[C@@H](C)CCCCO[C@@H]1CN(C)Cc1ccc(Cl)c(Cl)c1	10	71*	8	2

Source: PubChem
